Our source for the outcome, Potency and activity change, negative = inhibition values is PubChem BioAssay (NCATS).

A short description of experiment [1]: AP1 Signaling Pathway (AID 357). Note: % is set by controls: 0 for no effect and ±100 for the full control effect. In outline:
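AP-1-bla ME-180 cells with beta-lactamase reporter under AP-1 response element, stimulated with EC50 EGF; compounds titrated, 5 hours at 37 degrees Celsius. CCF4 read at 460/530 nm ratio; positive and negative modulators judged by AC50.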

The target of experiment [2] is Cytochrome P450 1A2 (Homo sapiens) (UniProt P05177). In words: p450-cyp1a2 (AID 410; calls by dose curve; note: potency is the fitted concentration of half-maximal effect;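 for activity change, negative = inhibition: -100% = full effect of reference inhibitor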). The gist of the method:
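Inhibition was calculated relative to 57 uM furafylline (full inhibition). The reaction used human CYP1A2 at 20nM with Luciferin-ME at its Km, 100uM, driven by an NADPH-regenerating system for 60 min at room temperature.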

Experiment [3] can be described thus: NFAT Signaling Pathway (AID 444).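 Note: carbachol stimulus at about its EC50 of 1 µM final; % is set by controls: 0 for no effect and ±100 for the full control effect.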 The note with it: Jurkat NFAT-bla M1, carbachol, beta-lactamase ratio, 5 h. In outline:
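Jurkat cells with NFAT-driven β-lactamase reporter and co-expressed M1 receptor, stimulated with carbachol (final 1 uM, ~EC50), compound titration, 5 h at 37 °C. CCF4 loaded 1 h at RT; 460/530 nm ratio gave %activity and AC50.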

Experiment [4] can be described thus: Stat Signaling Pathway (AID 446).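 Note: ME-180 cervical cancer cells given 40 pM IL-6 alongside compound; SIE-controlled beta-lactamase reporter measured as 460/530 nm FRET emission ratio; % is set by controls: 0 for no effect and ±100 for the full control effect.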 In outline:
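IL-6/STAT signaling read in ME-180 cells via an SIE beta-lactamase reporter. Stimulus was 40 pM IL-6 (its AC50) for 5 hrs, so both activation and inhibition register.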

Experiment [5] concerns the target Glucocorticoid receptor (Homo sapiens) (UniProt P04150). In words: GR-GFP Redistribution (AID 450;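 active = compounds whose dose series gives a full or clear partial fitted curve of increased nuclear translocation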; note: potency is the fitted concentration of half-maximal effect). Particulars: U2OS GR-GFP nuclear translocation, laser cytometry, 2 h.
Experiment [6] shares this target. Briefly: GR-EFC Redistribution (AID 451; calls by dose curve; note: potency is the fitted concentration of half-maximal effect). The note with it: CHO-K1 GR-EFC translocation, beta-gal luminescence, 2 h. The gist of the method: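 CHO-K1 cells expressing nuclear EA and GR-ED fragments of b-gal; compounds titrated up to 46 uM final, 2 h at 37 C. GR nuclear translocation read as complemented b-gal luminescence after 1 h RT detection.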
Experiment [7] concerns the target Mitogen-activated protein kinase 10 (Mus musculus) (UniProt Q61831). In words: JNK3 AlphaScreen Assay (AID 530).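 Note: kinase came from lysate of stimulated human HepG2 cells; signal reports phosphorylation of biotinylated GST-cJun 1-79 at Ser73 with 10 µM ATP; % is set by controls: 0 for no effect and ±100 for the full control effect.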 In outline: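 qHTS format: compounds tested as titrations against IL-1beta/TNF-alpha-activated HepG2 lysate JNK3 with biotin-GST-cJun substrate and 10 uM ATP at room temperature. Loss of anti-phospho-cJun AlphaScreen signal indicates inhibition.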
Experiment [8] can be described thus: Cell Viability - BJ (AID 421; calls by dose curve;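 note: potency is the fitted concentration of half-maximal effect; cells exposed to compound for 40 hours at 37 °C before readout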). The note with it: BJ fibroblast viability, qHTS. In outline: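 Quantitative HTS: ATP depletion in BJ cells after 40 hr compound exposure in complete culture medium, detected with CellTiter-Glo; AC50 from standard Hill fits.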
A short description of experiment [9]: Cell Viability - Jurkat (AID 426;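 active = dose-dependent loss of cell ATP signal giving a full or clear fitted curve, ranked by lower potency value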; note: potency is the fitted concentration of half-maximal effect). Particulars: qHTS. In outline:
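Seed 5000 Jurkat E6-1 cells/well; add compound; incubate 40 hr at 37 °C; add CellTiter-Glo; wait 20 min at room temperature; read luminescence. Fit concentration-response with Hill equation for AC50.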
(qHTS replaces the single test concentration by a dilution series.)

Experiment [10] is described as follows: Cell Viability - Hek293 (AID 427;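 active = compounds whose dose-response curve shows a full or clear partial loss of cell viability, called from curve shape rather than a numeric limit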;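 note: potency is the fitted concentration of half-maximal effect; cells exposed to compound for 40 hours at 37 °C before reading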). The note with it: qHTS. The gist of the method:
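AC50 values derive from Hill-modelled concentration-response of ATP-based luminescence, normalized between DMSO-only and 100 uM tamoxifen controls. Cells were exposed in complete culture medium for 40 hr at 37 °C before detection.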

A short description of experiment [11]: Cell Viability - HepG2 (AID 433; calls by dose curve;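 note: potency is the fitted concentration of half-maximal effect; potency for ATP loss meaning cytotoxicity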). The note with it: qHTS. The gist of the method:
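HepG2 hepatocellular carcinoma cells (1500/well) were treated with compounds for 40 h at 37 °C in complete medium; intracellular ATP was read by CellTiter-Glo luminescence. Data were normalized to DMSO and 100 uM tamoxifen, and AC50 came from Hill fits.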

The nature of experiment [12]: Cell Viability - MRC5 (AID 434; calls by dose curve;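 note: potency is the fitted concentration of half-maximal effect; potency reflects cytotoxicity seen as loss of intracellular ATP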). Particulars: MRC5 lung fibroblast viability, qHTS. The gist of the method:
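MRC5 normal human lung fibroblasts, 1500 cells/well, exposed to compound for 40 hr at 37 C. Cellular ATP was read by CellTiter-Glo luminescence; data normalized to DMSO and 100 uM tamoxifen, with AC50 from Hill fits.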

Experiment [13] can be described thus: Cell Viability - SK-N-SH (AID 435; calls by dose curve;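 note: potency is the fitted concentration of half-maximal effect; compound exposure lasted 40 h at 37 °C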). The note with it: SK-N-SH neuroblastoma cell viability qHTS. The gist of the method: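 SK-N-SH human neuroblastoma cells (1500/well) were exposed to compounds in complete medium for 40 h at 37 °C, and intracellular ATP was then measured by CellTiter-Glo luminescence. AC50 was taken from Hill fits, normalized to DMSO and 100 uM tamoxifen.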

A short description of experiment [14]: Cell Viability - N2a (AID 540; active = well fitted curve in the direction sought with a large enough effect; an effect the other way counts as inactive or inconclusive;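 note: plate controls were DMSO alone for no effect and tamoxifen control for full effect; nearly all actives have a fitted effect of over 45% in size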). The gist of the method:
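First, 1500 N2a cells per well incubate 5 hr at 37 °C; next, compounds are added and incubated 40 hr at 37 °C; finally CellTiter-Glo is added and luminescence read after 20 min, with AC50 derived by Hill modeling.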

A short description of experiment [15]: Cell Viability - HUV-EC-C (AID 542; active = well fitted curve in the direction sought with a large enough effect; an effect the other way counts as inactive or inconclusive; note: % is set by controls: 0 for no effect and ±100 for the full control effect; nearly all actives have a fitted effect of over 35% in size). In outline:
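Decrease in cellular ATP, quantified by luciferase luminescence, reflects toxicity in normal human vascular endothelial HUV-EC-C cells given compound for 40 hr in complete culture medium. Values are AC50s from concentration-response curves.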

The nature of experiment [16]: Cell Viability - H-4-II-E (AID 543; active = well fitted curve in the direction sought with a large enough effect; an effect the other way counts as inactive or inconclusive; note: % is set by controls: 0 for no effect and ±100 for the full control effect; nearly all actives have a fitted effect of over 35% in size). The gist of the method:
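Here, cytotoxicity is measured in the rat hepatoma line H-4-II-E as loss of intracellular ATP after 40 hr compound treatment, detected by luciferase luminescence.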

A short description of experiment [17]: Cell Viability - Renal Proximal Tubule (AID 545; active = well fitted curve in the direction sought with a large enough effect; an effect the other way counts as inactive or inconclusive;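 note: 0% = DMSO only and -100% = 100 µM tamoxifen; nearly all actives have a fitted effect of over 40% in size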). The gist of the method:
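Primary rat renal proximal tubule cells (1000/well) were treated with compounds for 40 hr at 37 °C in complete medium. Intracellular ATP was measured by CellTiter-Glo luminescence, and AC50 values came from Hill-equation fits of concentration-response data.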

The nature of experiment [18]: Cell Viability - Mesenchymal (AID 546; active = well fitted curve in the direction sought with a large enough effect; an effect the other way counts as inactive or inconclusive;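 note: cells exposed to compound for 40 hours before reading; 0% = DMSO only and -100% = 100 µM tamoxifen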). The gist of the method:
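Human kidney mesenchymal cells from normal renal glomeruli, 1000 cells/well, rested 5 hr at 37 °C, then treated 40 hr at 37 °C in complete medium. Cellular ATP read by CellTiter-Glo luminescence; AC50 from Hill-equation fits.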

The target in experiment [19] is Lysosomal acid glucosylceramidase (Homo sapiens) (UniProt P04062). In words: Glucocerebrosidase-p2 (AID 348; in the data active = potency below about 10 µM; note: potency is the fitted concentration of half-maximal effect). Particulars: purified GBA, blue fluorogenic substrate, 40 min. The gist of the method: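 Compounds titrated from 0.6 nM upwards against 0.2 nM enzyme in pH 5.9 citric acid/KH2PO4, taurocholate, tween-20; blue fluorogenic substrate 80 uM, 40 min room temperature, stopped and read Ex 365/Em 440 for AC50.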

A short description of experiment [20]: Cell Viability - NIH 3T3 (AID 541; active = well fitted curve in the direction sought with a large enough effect; an effect the other way counts as inactive or inconclusive;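 note: plate controls were DMSO alone for no effect and tamoxifen positive control for full effect; nearly all actives have a fitted effect of over 25% in size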). The gist of the method: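 AC50 values reflect concentration-dependent loss of intracellular ATP in NIH 3T3 cells after 40 hr treatment in complete culture medium, quantified by luciferase-based luminescence.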
[21] abbreviates: at 17.2 µM (top of the series) unless noted.

Where “and” joins values, the source holds several entries; their conditions need not be identical. Equal values may be shown once. A number with no mark means an inactive call. Records with an inconclusive call do not appear. Calls of active or inactive are those of the source. Unless noted, calls come from the whole dose curve; as a rule, active = well fitted curve in either direction with a large enough effect (not every such curve was filed as active); inconclusive = small, poorly fitted or top-dose-only effect, or another doubt; inactive = flat fitted curve, though single readings scatter.

Sequence of Cytochrome P450 1A2 (Homo sapiens) (P05177 whole entry, looked up): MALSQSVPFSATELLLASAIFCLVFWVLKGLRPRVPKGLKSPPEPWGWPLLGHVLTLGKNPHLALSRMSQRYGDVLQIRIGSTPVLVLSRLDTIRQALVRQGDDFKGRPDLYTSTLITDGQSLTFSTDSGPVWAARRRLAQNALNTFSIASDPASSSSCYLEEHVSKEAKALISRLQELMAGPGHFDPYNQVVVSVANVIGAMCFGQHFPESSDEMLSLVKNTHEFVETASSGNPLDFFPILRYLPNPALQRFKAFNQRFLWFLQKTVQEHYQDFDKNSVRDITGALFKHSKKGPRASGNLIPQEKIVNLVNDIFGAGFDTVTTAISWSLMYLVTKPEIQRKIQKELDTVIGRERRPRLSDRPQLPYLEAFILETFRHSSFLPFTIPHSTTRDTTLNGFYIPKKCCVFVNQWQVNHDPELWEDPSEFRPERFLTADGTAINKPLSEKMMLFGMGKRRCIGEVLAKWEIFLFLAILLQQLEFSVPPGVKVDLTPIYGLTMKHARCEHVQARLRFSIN
Sequence of Glucocorticoid receptor (Homo sapiens) (P04150 whole entry, looked up, the tested form may be a part): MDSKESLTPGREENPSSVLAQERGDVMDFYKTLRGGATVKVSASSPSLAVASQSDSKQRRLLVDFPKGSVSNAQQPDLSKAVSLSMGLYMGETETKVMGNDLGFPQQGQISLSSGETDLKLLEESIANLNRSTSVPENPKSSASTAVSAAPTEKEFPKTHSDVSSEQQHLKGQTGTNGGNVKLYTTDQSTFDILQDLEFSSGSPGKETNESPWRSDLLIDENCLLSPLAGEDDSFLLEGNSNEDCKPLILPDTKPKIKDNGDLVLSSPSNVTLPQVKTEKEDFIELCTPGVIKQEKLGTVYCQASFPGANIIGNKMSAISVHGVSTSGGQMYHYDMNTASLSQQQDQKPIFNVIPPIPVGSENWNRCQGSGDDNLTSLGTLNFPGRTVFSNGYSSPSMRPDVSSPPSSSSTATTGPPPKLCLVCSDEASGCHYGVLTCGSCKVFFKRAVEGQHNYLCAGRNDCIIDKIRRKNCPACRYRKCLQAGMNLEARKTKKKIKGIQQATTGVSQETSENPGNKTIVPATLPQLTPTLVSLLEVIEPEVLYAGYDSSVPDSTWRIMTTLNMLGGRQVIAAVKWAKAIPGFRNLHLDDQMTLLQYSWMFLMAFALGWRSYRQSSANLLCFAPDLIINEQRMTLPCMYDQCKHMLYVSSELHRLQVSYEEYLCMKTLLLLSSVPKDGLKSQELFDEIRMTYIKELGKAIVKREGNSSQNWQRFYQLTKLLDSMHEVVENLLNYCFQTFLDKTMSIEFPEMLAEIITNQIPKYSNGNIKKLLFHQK
Sequence of Lysosomal acid glucosylceramidase (Homo sapiens) (P04062 whole entry, looked up): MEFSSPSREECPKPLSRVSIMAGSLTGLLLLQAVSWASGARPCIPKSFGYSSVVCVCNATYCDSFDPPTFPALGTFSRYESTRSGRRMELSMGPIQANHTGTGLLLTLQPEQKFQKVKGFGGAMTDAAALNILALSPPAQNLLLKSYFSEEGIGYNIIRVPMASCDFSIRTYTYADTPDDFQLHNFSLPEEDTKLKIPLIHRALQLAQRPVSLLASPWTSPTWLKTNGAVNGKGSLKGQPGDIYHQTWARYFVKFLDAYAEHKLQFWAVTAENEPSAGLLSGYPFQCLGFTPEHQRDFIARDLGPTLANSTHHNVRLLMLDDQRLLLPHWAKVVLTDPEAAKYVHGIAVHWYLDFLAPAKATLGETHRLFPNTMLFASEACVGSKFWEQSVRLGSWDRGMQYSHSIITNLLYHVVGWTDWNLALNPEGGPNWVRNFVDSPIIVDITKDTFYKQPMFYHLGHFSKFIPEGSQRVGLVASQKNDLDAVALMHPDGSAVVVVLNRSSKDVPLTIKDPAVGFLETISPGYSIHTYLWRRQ

On to `Cn1c([N+](=O)[O-])cnc1COC(N)=O`, for which the molecule was classed as inactive in experiment [1], in experiment [4] and in experiment [7]. Besides, the Potency entry in experiment [2] was “inactive”. Further, the activity change, negative = inhibition in [3] (setting [21]) was -6.16% and -23.1%. In addition, the Potency in experiment [5] and in experiment [6] was greater than 20.6 µM throughout.
Turning to `CCOC(=O)[C@H](CCc1ccccc1)N[C@@H](C)C(=O)N1CCC[C@H]1C(=O)O`, the molecule was classed as inactive in experiment [1], in [4] and in [7]. In experiment [2], the Potency entry was “inactive”. Also, the activity change, negative = inhibition in experiment [3] (setting [21]) is 0.851%. Also, the Potency in experiment [5] and in [6] was greater than 20.6 µM in each case.
Consider `CN1CCCN=C1COC(=O)C(O)(c1ccccc1)C1CCCCC1` (stereo unspecified), for which the call in experiment [1] and in experiment [4] was inactive. For the same molecule, in experiment [3] (setting [21]), the activity change, negative = inhibition is -84.1% (active). Moreover, the Potency in experiment [5] is greater than 20.6 µM.
`CN1C(C)(C)CCCC1(C)C`: the call in experiment [1], in experiment [4] and in [7] was inactive. Moreover, the activity change, negative = inhibition is -4.12% in [3] (at 17.2 µM (top of the series)) and 7.41% in experiment [3] (at 38 µM (top of the series)). Besides, the Potency in experiment [5] was > 46 µM and > 20.6 µM; in experiment [6], > 46 µM and > 20.6 µM.
Turning to `O=C(O)c1ccccc1C(=O)Nc1ccc(S(=O)(=O)Nc2nccs2)cc1`, the result in experiment [1], in [4] and in experiment [7] was inactive. Further, the Potency result in experiment [2] was “inactive”. Moreover, the activity change, negative = inhibition in experiment [3] (setting [21]) is 11.2%. Also, the Potency in experiment [5] and in [6] was greater than 20.6 µM in each case.
Regarding `Nc1ccc(S(=O)(=O)c2ccc(N)cc2)cc1`, the molecule was classed as inactive in experiment [1], in experiment [4], in experiment [7], in experiment [14], in experiment [15] and in experiment [16]. The molecule was classed as inactive in experiment [17] and in [18]. Further, the Potency in experiment [8], in experiment [9], in [10], in experiment [11], in experiment [12] and in experiment [13] was greater than 92 µM in each case. In addition, the activity change, negative = inhibition in experiment [3] (setting [21]) is -0.066% and 13.8%.
Consider `COc1ccc2cc(CCC(C)=O)ccc2c1`, for which the outcome in experiment [1], in [4] and in [7] was inactive. The Potency in [2] is 0.398 µM (active); in experiment [5] it was greater than 20.6 µM; in experiment [6] it was greater than 20.6 µM. In experiment [3] (setting [21]), the activity change, negative = inhibition is -1.6%.
As for `C[C@@H]1CCC[C@H](C)N1`, the call in [1], in experiment [4] and in experiment [7] was inactive. For the same molecule, in experiment [2], the Potency result was “inactive”. For the same molecule, the activity change, negative = inhibition in experiment [3] (setting [21]) is -5.56%. For the same molecule, the Potency in [5] and in experiment [6] was greater than 20.6 µM in each case.
For the molecule `NC(N)=NS(=O)(=O)c1ccc(N)cc1`, the outcome in experiment [1], in [4] and in experiment [7] was inactive. Moreover, the Potency entry in experiment [2] was “inactive”. Besides, the activity change, negative = inhibition in [3] (setting [21]) is -6.04% and -19.4%. In addition, the Potency in experiment [5] and in experiment [6] was greater than 20.6 µM each time.
As to `Cc1cccc(Nc2ccccc2C(=O)O)c1C`, the molecule was called inactive in experiment [1], in [4] and in experiment [7]. Moreover, the Potency was 5.01 µM (active) in [2], greater than 20.6 µM in experiment [5] and greater than 20.6 µM in experiment [6]. Moreover, in [3] (setting [21]), the activity change, negative = inhibition was -4.97%.
In the case of `CC1CCc2cc(F)cc3c(=O)c(C(=O)O)cn1c23` (stereo unspecified), the result in experiment [1] and in [4] was inactive. In [3] (setting [21]), the activity change, negative = inhibition was 13.1%. In addition, in experiment [5], the Potency is greater than 20.6 µM.
Consider `Cc1c(NC(C)C)c(=O)n(-c2ccccc2)n1C`, for which the molecule was called inactive in [1], in experiment [4] and in [7]. Also, the Potency in experiment [2] was 0.0398 µM (active); in [5] it was greater than 20.6 µM; in experiment [6], greater than 20.6 µM. Besides, the activity change, negative = inhibition in experiment [3] (setting [21]) was -8.51%.
With `CCN(CC)CCc1nc(-c2ccccc2)no1`, the result in [1], in experiment [4] and in experiment [7] was inactive. Also, the Potency was 5.01 µM (active) in experiment [2], greater than 20.6 µM in experiment [5] and greater than 20.6 µM in experiment [6].
As to `Cn1c(=O)c2c(ncn2CCO)n(C)c1=O`, the molecule was classed as inactive in experiment [1], in experiment [4] and in experiment [7]. The Potency entry in experiment [2] is “inactive”. Besides, the activity change, negative = inhibition in [3] (setting [21]) was -0.574%.
On to `CN/C(=C\[N+](=O)[O-])NCCSCc1csc(CN(C)C)n1`, for which the call in [1], in [4] and in experiment [7] was inactive. Further, the Potency result in experiment [2] is “inactive”. The activity change, negative = inhibition in [3] (setting [21]) is -2.1%. The Potency in experiment [5] and in experiment [6] was greater than 20.6 µM in each case.
For `NS(=O)(=O)c1ccc(C(=O)O)cc1`, the Potency was greater than 11.4 µM in [19]; > 46 µM and > 20.6 µM in experiment [5]; greater than 9.22 µM in experiment [6]. Moreover, the molecule was classed as inactive in [1], in experiment [4] and in [7]. Further, the Potency entry in experiment [2] was “inactive”. The activity change, negative = inhibition in experiment [3] (at 7.69 µM (top of the series)) is 7.39%; in [3] (at 17.2 µM (top of the series)), 8.44%.
`Cc1cc(C)nc(NS(=O)(=O)c2ccc(N)cc2)n1`: the molecule was classed as inactive in experiment [1], in [4], in [7], in [14], in experiment [20] and in experiment [15]. Moreover, the result in [16], in [17] and in experiment [18] was inactive. Moreover, in experiment [2], the Potency result is “inactive”. In addition, the Potency in [8], in [9], in experiment [10], in experiment [11], in experiment [12] and in [13] was greater than 92 µM each time. For the same molecule, the Potency in [5] and in experiment [6] was greater than 20.6 µM in each case. The activity change, negative = inhibition in experiment [3] (setting [21]) was -2.6%.
Consider `O=C(O)CCCc1ccccc1`, for which the result in experiment [1] and in experiment [4] was inactive. Further, the activity change, negative = inhibition in experiment [3] (setting [21]) is 20.3%. In addition, in experiment [5], the Potency was greater than 20.6 µM.
